From PubChem BioAssay (EPA / NIEHS) come the findings set out here.

Molecules are shown by their SMILES. The source made the active and inactive calls. How the source made its calls: active means hit-call score of the fitted dose curve at least 0.9, where 1 is the maximum; inconclusive means response in the unintended direction; inactive means score below 0.9.

In this assay the target is Peroxisome proliferator-activated receptor gamma (Homo sapiens) (UniProt P37231). The assay can be described thus: OT_PPARg_PPARgSRC1_1440: Odyssey Thera (OT) 24-hour Protein-Complementation Assay for Peroxisome Proliferator-activated Receptor Gamma/ SRC-1 Co-activator (AID 2283388).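 Further: nuclear to cytoplasmic ratio of reconstituted Venus YFP fluorescence in fixed imaged cells.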 On the procedure: OT_PPARg_PPARgSRC1_1440 is a cell-based assay that uses HEK293T, a human kidney cell line, with measurements taken at 24 hours after chemical dosing in a 384-well plate.OT_PPARg_PPARgSRC1_1440 is one of one assay component(s) measured or calculated from the OT_PPARg_PPARgSRC1_1440 assay. It is designed to make measurements of protein fragment complementation, a form of binding reporter, as detected with fluorescence intensity signals by Protein-fragment Complementation technology.Data from the assay component OT_PPARg_PPARgSRC1_1440 was analyzed into 1 assay endpoint. This assay endpoint, OT_PPARg_PPARgSRC1_1440, was analyzed in the positive analysis fitting direction relative to DMSO as the negative control and baseline of activity. Using a type of binding reporter, measures of receptor for gain-of-signal activity can be used to understand the binding at the pathway-level as they relate to the gene PPARG. Furthermore, this assay endpoint can be referred to as a primary readout, because the performed assay has only produced 1 assay endpoint. To generalize the intended target to other relatable targets, this assay endpoint is annotated to the nuclear receptor intended target family, where the subfamily is non-steroidal.
Chain of Peroxisome proliferator-activated receptor gamma (Homo sapiens) (P37231 whole entry, looked up, the tested form may be a part): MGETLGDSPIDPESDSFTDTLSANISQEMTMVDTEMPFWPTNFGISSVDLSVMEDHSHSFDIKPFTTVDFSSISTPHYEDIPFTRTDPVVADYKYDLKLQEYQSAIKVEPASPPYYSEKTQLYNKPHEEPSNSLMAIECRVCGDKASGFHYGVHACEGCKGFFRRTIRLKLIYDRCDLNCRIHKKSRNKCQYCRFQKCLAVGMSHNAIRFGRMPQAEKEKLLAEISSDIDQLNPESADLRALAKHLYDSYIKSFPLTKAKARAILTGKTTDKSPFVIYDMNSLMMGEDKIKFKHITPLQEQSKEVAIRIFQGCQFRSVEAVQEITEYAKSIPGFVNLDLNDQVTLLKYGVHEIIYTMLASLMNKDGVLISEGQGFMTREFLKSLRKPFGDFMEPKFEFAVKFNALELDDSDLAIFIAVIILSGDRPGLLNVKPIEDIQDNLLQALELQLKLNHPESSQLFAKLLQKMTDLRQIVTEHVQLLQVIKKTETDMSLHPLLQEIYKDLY
The OT PPARg/SRC-1 assay assessed receptor-chemical interactions using a rapidly maturing, intensely fluorescent mutant of YFP known as Venus, rationally dissected into two separate fragments. The fragments were obtained as follows: first, fragments coding for YFP1 and YFP2 (corresponding to amino acid residues 1-158 and 159-239 of the full length YFP, respectively) were generated by oligonucleotide synthesis (Blue Heron Biotechnology), and then PCR mutagenesis was used to generate the mutant fragments IFP1 and IFP2. Fusion constructs were transfected into HEK293T cells with a (Gly4Ser)2 linker between the PPARg/SRC-1 and YFP fragment genes to facilitate complementation when interacting proteins bring fragments into close proximity. The construct is transiently transfected in HEK293T cells 48 hours prior to treatment with test compounds. Cells are seeded into optical quality 384-well poly-D-lysine coated plates in MEM alpha medium (Invitrogen) supplemented with 10 percent FBS (Gemini Bio-Products) 1 percent penicillin and 1 percent streptomycin, and grown in 37C incubator equilibrated to 5 percent CO2. Cells are allowed to adhere for 24 hours prior to treatment with compounds of interest or controls for 24 hours. Cells are fixed in 4 percent formaldehyde and stained with Draq5 (BioStatus) to identify cells and subcellular compartment boundaries prior to signal detection. 8 Images per well were acquired on an Evotec Opera at 2 wavelengths (488 and 635nm), and the ratio of fluorescence in the nucleus relative to fluorescence in the cytoplasm (N/C Ratio) in the 488nm channel was calculated for a minimum of 350 cells per image.
For `CCCCCCCC/C=C\CCCCCCCC(=O)OC[C@@H](O)[C@H]1OC[C@H](O)[C@H]1O`, the molecule was called inactive. Regarding `CCN(CC)C(=S)SSC(=S)N(CC)CC`, the molecule was classed as inactive. Then `CCCC(CCC)C(=O)O`, with “inactive”. Turning to `NC(=O)N(O)[C@@H]1COc2cc(OCc3ccccc3)ccc21`, the call was inactive. With `CCOc1ccc2[nH]cc(C(=O)NCc3ccccc3)c(=O)c2n1`, the outcome was inactive. Turning to `O=C(O)c1cccc(C(=O)O)c1`, the outcome was inactive. Take `CCCCCCOC(=O)CC(CC(=O)OCCCCCC)(OC(=O)CCC)C(=O)OCCCCCC`: the result was inactive. To `OCC(CO)(CO)CO` belongs “inactive”; to `OC[C@H]1O[C@@H]2O[C@H]3[C@H](O)[C@@H](O)[C@@H](O[C@H]4[C@H](O)[C@@H](O)[C@@H](O[C@H]5[C@H](O)[C@@H](O)[C@@H](O[C@H]6[C@H](O)[C@@H](O)[C@@H](O[C@H]7[C@H](O)[C@@H](O)[C@@H](O[C@H]1[C@H](O)[C@H]2O)O[C@@H]7CO)O[C@@H]6CO)O[C@@H]5CO)O[C@@H]4CO)O[C@@H]3CO`, “inactive”; to `Nc1ccn([C@@H]2O[C@H](CO)[C@@H](O)[C@@H]2O)c(=O)n1`, “inactive”. Then `c1ccc2cc3ccccc3cc2c1`, with “inactive”. Then `CC[C@H](C)C(=O)O[C@H]1C[C@H](O)C=C2C=C[C@H](C)[C@H](CC[C@@H](O)C[C@@H](O)CC(=O)O)[C@H]21`, with “inactive”; and `CCCCN1C(=O)[C@@H]([C@H](O)C2CCCCC2)NC(=O)C12CCN(Cc1ccc(Oc3ccc(C(=O)O)cc3)cc1)CC2`, with “inactive”. As for `O=C(O)CO`, the molecule was called inactive.

With `CCCCCCCCCCCCCCCCOS(=O)(=O)O`, the outcome was inactive.

In the case of `CC(C)c1nnc2ccc(-c3ocnc3-c3cc(F)ccc3F)cn12`, the molecule was called inactive. On to `O=C(O)c1ccc2c(c1)nc(C(=O)NC1CCN(C3CC3)CC1)n2Cc1cc(-c2ccc(Cl)s2)on1`, for which the molecule was classed as inactive.

On to `CCCCCCCCN(C)C`, for which the molecule was called inactive.

As for `O=c1[nH]cnc2c1ncn2[C@H]1CC[C@@H](CO)O1`, the molecule was called inactive. Then `C[C@@H](Oc1ccc(CNC(=O)c2cccnc2Oc2ccc3c(c2)OCO3)c(F)c1)C(=O)O`, with “inactive”; and `Cc1nc(-c2ccccn2)ncc1C(=O)Nn1cc(C)c2cc(F)ccc21`, with “inactive”; and `CCCCCOC(C)=O`, with “inactive”.

Take `C=CN1CCCC1=O`: the result was inactive. Then `OCc1ccccc1`, with “inactive”; and `OC(CCl)CCl`, with “inactive”; and `CC(C)CCCCCCOC(=O)C1CCCCC1C(=O)OCCCCCCC(C)C` (stereo not given), with “inactive”. In the case of `OC(Cn1cncn1)(Cn1cncn1)c1ccc(F)cc1F`, the molecule was classed as inactive. Then `c1ccc2ncccc2c1`, with “inactive”; and `C=CCc1cc(S(=O)(=O)c2ccc(O)c(CC=C)c2)ccc1O`, with “inactive”; and `CC(C)C(=O)Nc1ccc([N+](=O)[O-])c(C(F)(F)F)c1`, with “inactive”. `CCc1ccc(O)c(C(C)(C)C)c1`: the molecule was called inactive. Then `Cc1nccn1-c1ccc(Sc2cccc(C3(C(N)=O)CCOCC3)c2)cc1`, with “inactive”; and `NC(N)=O`, with “inactive”.

Turning to `COc1cc2c(c(OC)c1OC)-c1ccc(OC)c(=O)cc1[C@@H](NC(C)=O)CC2`, the call was inactive.

Consider `COCc1nnc(-c2ccc[n+]([O-])c2)n1-c1c(Cl)c(Cl)cc2[nH]c(=O)c(=O)[nH]c12`, for which the molecule was called inactive.

Turning to `Cc1ccc(S(=O)(=O)NC(=O)NN2CCCCCC2)cc1`, the molecule was classed as inactive. Then `CNC(C)=O`, with “inactive”; and `O=C1CN(N=Cc2ccc([N+](=O)[O-])o2)C(=O)N1`, with “inactive”. With `COc1cc(C(C)C)c2c(c1)S(=O)(=O)N(COc1cc(=O)n3cccc(OCCN4CCCCC4)c3n1)C2=O`, the call was inactive. Consider `Cn1c(=O)c2[nH]cnc2n(C)c1=O`, for which the molecule was called inactive.
